The results in this text go back to PubChem BioAssay AID720582 (The Scripps Research Institute Molecular Screening Center, 2013).

What is called inhibition is the drop in the measured response relative to a control, in per cent.

About 2,300 (0.62%) of roughly 370,000 compounds were called active. What follows is part of a selection rich in actives, with near analogues and random picks from the rest. Values without a mark were called inactive.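 The calls were made as follows: active = inhibition above a per-campaign cutoff equal to the mean of compounds falling between control-based bounds plus 3 SD (cut at about 20% in these data); inactive = the rest.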

The target of this assay is Disintegrin and metalloproteinase domain-containing protein 10 (Homo sapiens) (UniProt O14672). Put plainly: human ADAM10 inhibitors, primary screen, biochemical, QFRET, HTS (AID 720582).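 Also: 0% = DMSO wells while the 100% control is not disclosed.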 The conditions noted are these: recombinant ADAM10, EDANS/DABCYL FRET peptide cleavage, 3 h; at 7 µM; hits give high values.
Disintegrin and metalloproteinase domain-containing protein 10 (Homo sapiens), sequence (O14672 214-748 limits assumed): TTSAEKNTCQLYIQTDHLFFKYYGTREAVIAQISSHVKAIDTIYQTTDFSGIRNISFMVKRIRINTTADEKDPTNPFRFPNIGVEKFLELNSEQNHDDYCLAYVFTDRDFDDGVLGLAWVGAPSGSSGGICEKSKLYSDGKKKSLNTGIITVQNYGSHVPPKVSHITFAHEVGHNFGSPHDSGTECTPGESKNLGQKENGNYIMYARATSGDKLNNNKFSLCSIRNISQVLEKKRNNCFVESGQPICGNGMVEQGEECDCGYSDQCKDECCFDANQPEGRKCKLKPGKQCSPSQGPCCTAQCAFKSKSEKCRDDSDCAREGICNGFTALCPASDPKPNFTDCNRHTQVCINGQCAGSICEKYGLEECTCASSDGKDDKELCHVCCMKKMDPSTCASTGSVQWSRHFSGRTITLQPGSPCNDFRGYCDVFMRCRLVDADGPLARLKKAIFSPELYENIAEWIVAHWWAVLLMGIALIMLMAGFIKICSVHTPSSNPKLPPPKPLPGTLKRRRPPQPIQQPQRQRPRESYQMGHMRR
For the compound `S=c1[nH]cc(-c2ccc(Cl)cc2)n1-c1ccccc1`, the inhibition is 22.5% (active).
In the case of `COc1ccc(C2=NN(C(=O)CSc3nc(=O)n4ccc(C)cc4n3)C(c3ccc(C)cc3)C2)cc1` (stereo not given), the inhibition was -4.74%.
The figure for `CCC(=O)Nc1ccc2c(c1)C(=O)N(C)[C@H]1CC[C@H](CC(=O)NCCOC)O[C@@H]1CO2` is 2.62%; for `COC(=O)[C@@]12C[C@@H](CC(=O)NCCCCc3ccccc3)C(=O)N(CCc3ccc(OC)c(OC)c3)C1=CCC(C)(C)C2` it is 20.4% (active); for `O=C1c2ccccc2C(=O)N1CCOc1ccc(F)cc1` it is 0.68%.
The figure for `O=C(CSc1nc2ccccc2nc1N1CCCCC1)N1CCN(S(=O)(=O)c2cccc([N+](=O)[O-])c2)CC1` is -10.6%; for `COc1cc(NC(=O)c2cc(-c3ccc(F)cc3OC(C)C)n[nH]2)cc(OC)c1OC` it is 9.02%; for `CC[C@@H](CCC(=O)N(c1ccccc1)c1ccccc1)C1CC1` it is -6.31%.
Next, `CC(=O)C1(C(=O)Nc2nccs2)CC(c2ccccc2C(F)(F)F)=NO1` (stereo not given): -3.94%; `CCOc1ccc(Br)cc1S(=O)(=O)Nc1ccc(S(=O)(=O)Nc2cc(C)on2)cc1`: -5.64%.
Take `O=C(CCCCCN1C(=O)C2C3C=CC(C3)C2C1=O)Nc1ccccn1` (stereo not given): the inhibition was 2.11%.
With `CC(=O)Nc1ccc(NC(=O)CSCc2cnn(-c3ccccc3)c2-n2cccc2)cc1`, the inhibition was -1.8%.
The figure for `COc1ccc(OCCCn2cccc2/C=C2/C(=N)N3OC(C)=CC3=NC2=O)cc1` is 24.4% (active).
On to `COc1cc(/C=C/C(=O)n2cnc3ccccc32)cc(OC)c1OC`, for which the inhibition was -59.7%.
On to `CC(C)Oc1cc(F)ccc1-c1cc(C(=O)Nc2ccc(F)cc2)[nH]n1`, for which the inhibition is 5.58%.
The figure for `C=CCC[C@@H](Cc1ccc(F)cc1)C(=O)O[C@H](CNC(=O)[C@H](CC=C)CC(=O)N(CCO)Cc1ccccc1)c1ccccc1` is 31.3% (active).
Next, `O=C(Nc1ccc(Cl)c(Cl)c1)N1CC=C(c2ccccc2)CC1`: -19.8%; `O=C(CSc1nnc(COc2ccccc2)n1Cc1ccco1)c1ccc2ccccc2c1`: 9.91%.
On to `C=CCN1C(=O)[C@@H](CC(=O)NCC2CCCCC2)[C@]2(C(=O)OC)CCCCC=C12`, for which the inhibition was 5.05%.
The figure for `O=C(N[C@@H](Cc1c[nH]c2ccccc12)C(=O)O)OCC1c2ccccc2-c2ccccc21` is -1.67%; for `COc1ccc(Cn2cc(COC(=O)N(C)Cc3ccccc3)nn2)cc1` it is 1.83%.
Take `O=C(CSc1nnc(-c2ccccc2)n1Cc1ccco1)Nc1ccccc1-c1ccccc1`: the inhibition is 15%.
The figure for `Cc1ccc(N2C(=O)N3[C@@H]4c5ccccc5OC[C@@H]4[C@@H](c4ccccc4)[C@@]3(C)C2=O)cc1` is 20.3% (active); for `CN(CCc1ccccc1)C(=O)Cn1nc(-c2ccccc2)ccc1=O` it is -9.95%; for `CNC(=O)c1[nH]cnc1C(=O)N[C@@H](CC(C)C)C(=O)OCc1ccccc1` it is -0.66%.
The figure for `CC(C)(C)NC(=O)C(c1cccnc1)N(C(=O)c1cnco1)c1ccc(C(C)(C)C)cc1` (stereo not given) is -5.34%; for `S=c1[nH]ccn1-c1ccc(Cl)cc1` it is -2.53%; for `COc1ccc(N2CCN(CCNS(=O)(=O)c3ccc(Cl)s3)CC2)cc1` it is 0.29%.
Next, `CCCOc1ccc(Oc2c(Cl)cnn(Cc3cccc4ccccc34)c2=O)cc1`: -13%; `O=C(CNC(=O)c1ccc(Cl)cc1Cl)NCC(=O)Nc1ccccc1N1CCOCC1`: 83.6% (active).
As for `C=C(C)COc1ccc(-c2n[nH]c(C)c2-c2ccccc2)c(O)c1`, the inhibition is 23.7% (active).
Take `COc1ccc(OCCn2ccnc2C)cc1`: the inhibition was 3.1%.
Next, `COc1cccc(NC(=O)C2c3cc(OC)c(OC)cc3C(=O)N(C)C2c2cccnc2)c1` (stereo not given): -5.09%; `C=CCC[C@H](Cc1ccc(F)cc1)C(=O)OC[C@@H](NC(=O)[C@@H](CC=C)CC(=O)N[C@H](CO)Cc1ccccc1)C(C)(C)C`: 8.16%; `COc1cccc(NC(=O)C2C(c3ccccc3)C2(Cl)Cl)c1` (stereo not given): 19.8% (active).
The figure for `COCCCNC(=S)N1CCN(c2nc(-c3cccc(OC)c3)cs2)CC1` is 9.71%; for `Cc1ccccc1CN1CCCCC(NC(=O)c2cccc(C#N)c2)C1=O` (stereo not given) it is -1.06%; for `Cc1cc(C)cc(OCC(=O)O/N=C(\N)Cc2ccc([N+](=O)[O-])cc2)c1` it is 6.24%.
For the compound `O=C(OCc1ccc(-c2ccccc2)cc1)c1cccc(O)c1`, the inhibition was 23.1% (active).
The figure for `CCc1ccccc1NC(=O)CSc1nnc(-c2cccs2)o1` is -1.28%.
Next, `CC1=C(C(=O)N2CCOCC2)CC(CC(=O)NCc2cccs2)C(=O)N1CCCN1CCCC1=O` (stereo not given): -13.7%; `COc1cc(/C=N/O)cc(Br)c1OS(=O)(=O)c1ccc(C)cc1`: 21.9% (active); `Cc1ccc(C)c(NC(=O)CCS(=O)(=O)c2ccccc2)c1`: -11.5%.
Next, `CN1C(=O)C(CC(=O)Nc2ccccc2)S/C1=N/c1nccs1` (stereo not given): 8.04%; `Cc1ccc(O)c(-c2cc(C(=O)NCc3ccccc3)[nH]n2)c1`: 12.6%.
Turning to `COc1cccc(/C=C2\CC3(OC(C)=O)CCCN2C3)c1` (stereo not given), the inhibition is 3.53%.
The figure for `CC1(C)C=Cc2c(ccc3c2OC[C@@H](c2ccc(O)cc2O)C3)O1` is 26.4% (active); for `O=C(CSc1nnc(-c2ccccn2)n1-c1ccccc1)Nc1ccc2cn[nH]c2c1` it is 1.78%.
Next, `C[C@H](NC(=O)c1nc[nH]c1C(=O)NCC(=O)OC(C)(C)C)c1ccccc1`: 4.61%; `COCCCNC(=O)C[C@H]1C[C@@]2(C(=O)OC)C(=C[C@H](C(C)(C)C)O[C@@H]2C)N(Cc2ccc(Cl)cc2Cl)C1=O`: 8.61%.
The figure for `O=C(CN1CCCc2ccccc21)NCc1ccc(F)cc1` is 1.16%; for `O=C(CSc1nnc(-c2ccccn2)n1-c1ccc(Cl)cc1)Nc1ccccc1-c1ccccc1` it is 1.01%; for `COc1cc(Cl)cc(C2NC(=O)NC(C)=C2C(=O)NCc2ccccc2)c1O` (stereo not given) it is -4.94%.
For `O=C(CSc1nnc(-c2cccc(Cl)c2)n1Cc1ccco1)Nc1ccc(OCc2ccccc2)cc1`, the inhibition is 7.99%.
The figure for `O=C(N1CCOCC1)N1CC[C@H]2[C@H](CCCN2Cc2ccc(F)cc2)C1` is -0.66%; for `CC(C)(C)N1C(=O)[C@H]2[C@@H](c3ccc(Br)cc3)N3C(=O)N(c4cccc(Cl)c4)C(=O)[C@@]3(C)[C@H]2C1=O` it is 33.8% (active).
Next, `Cc1cc(C)cc(NC(=O)N2CCC(N(C)CCC(C)C)CC2)c1`: 3.06%; `O=C(CSc1nc2ccccc2o1)N/N=C/c1ccccc1C(=O)O`: 5.59%; `Cc1ccc(S(=O)(=O)N(CC(=O)Nc2cccnc2)c2ccc(Br)cc2)cc1`: 20.1% (active).
Next, `CC(NCc1ccco1)C(=O)N1CCCCC1` (stereo not given): -0.25%.
As to `C=CCN(Cc1ccc2c(c1)OCO2)C(C#CC1CC1)C(C)(C)C` (stereo not given), the inhibition was -9.94%.
Turning to `COC(=O)[C@H](C(C)C)N1CCc2nnn(Cc3ccc(C)cc3)c2-c2ccccc2S1(=O)=O`, the inhibition is 5.83%.
On to `COC(=O)CN1C(C)=Nc2ccc(Br)cc2C1c1ccccc1` (stereo not given), for which the inhibition was -0.34%.
Next, `Cc1ccc(-c2nc(C3CCCN(S(=O)(=O)c4ccc(Br)s4)C3)no2)cc1` (stereo not given): -6.94%; `COc1ccc(-c2cc(C(=O)N3CCN(Cc4ccc5c(c4)OCO5)CC3)on2)cc1OC`: -0.99%.
Turning to `O=C(c1cccs1)n1nc(NCc2ccccc2)nc1NCc1ccccc1`, the inhibition was -4.16%.
The figure for `CNC(=O)c1[nH]cnc1C(=O)N[C@@H](CC(C)C)C(=O)OC(C)(C)C` is 1.72%; for `COc1ccnc(C(=O)N2CCC(Oc3cccnc3)CC2)c1` it is 1.62%; for `Cc1ccc(/C=N/NC(=O)CSc2nc3ccccc3o2)cc1` it is 22.1% (active).
The figure for `Cc1ccc(OCc2nc(C#N)c(N3CCCC3)o2)cc1` is -0.05%; for `O=C(COC(=O)Cc1ccc(Br)cc1)Nc1ccc(N2CCOCC2)cc1` it is -15.2%.
Next, `c1coc(CCNc2ncnc3ccc(-c4ccc5c(c4)OCO5)cc23)c1`: -144%; `COc1ccnc(NC(=S)N2CCN(c3ncc(C(F)(F)F)cc3Cl)CC2)c1`: -1.47%; `Cc1ccc(C)c(NC(=S)NNC(=O)c2csc(C)c2)c1`: 24.9% (active).
`COC1=C[C@H](C(=O)NCCNC(C)=O)[C@H](C)[C@@H](c2ccccc2)CC1=O`: the inhibition was 4.85%.
Take `CCOc1ccc(Nc2oc(Cc3ccccc3)nc2C#N)cc1`: the inhibition is 23.6% (active).
Regarding `COc1ccc(N2CCN(CCNS(=O)(=O)c3ccc([N+](=O)[O-])cc3)CC2)cc1`, the inhibition is 5.38%.
Next, `COC(=O)c1cc(S(=O)(=O)N2CCN(C(=O)C3CCCO3)CC2)cn1C` (stereo not given): -4.05%.
The figure for `COC[C@@H]1CCCN1c1ccc2c(c1)O[C@H](C)CCN(C1CC1)S2(=O)=O` is -3.66%; for `Cc1cccc(C2c3[nH]c4ccccc4c3CCN2C(=O)c2cc(-c3cccn3C)n[nH]2)n1` (stereo not given) it is 20.4% (active).
The figure for `Cc1cc(C)cc(NC(=O)CSc2ccccc2)c1` is 7.73%; for `CC(C)(C)OC(=O)NCc1cc(F)ccc1/C=C/S(=O)(=O)NCCc1ccccc1` it is 11.5%.
On to `c1csc(-c2nnc(SCc3nc4ccccc4[nH]3)o2)c1`, for which the inhibition is -40.8%.
Next, `COc1ccc(Cl)cc1NC(=O)CN(C)C(=O)CCCc1c[nH]c2ccccc12`: 56.1% (active); `CCCCNC(=O)C[C@@H]1C(=O)N(CCc2ccc(Cl)cc2)C2=CCCC[C@]21C(=O)OCC`: 1.59%.
